The results in this text go back to PubChem BioAssay (EPA / NIEHS).

Inconclusive results are not listed. Activity calls are given as the source filed them. How the source made its calls, unless noted: active means hit-call score of the fitted dose curve at least 0.9, where 1 is the maximum; inactive means score below 0.9.

The nature of assay [1]: CCTE_Deisenroth_5AR_NBTE_donor: CCTE's 5alpha-reductase NanoBRET Target Engagement Assay […], Deisenroth Lab (AID 2284319). The conditions noted are these: actives raise or lower the signal. The method, boiled down:
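HEK293T cells were reverse transfected with an SRD5A2-NanoLuc vector for 20 h, exposed to test chemical (8 points, 10 nM - 29.9 uM) for 3 h, then testosterone tracer for 2 h more. Donor luminescence (460 nm) was read; bidirectional fit versus DMSO.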

Assay [2] in a line: CCTE_Deisenroth_5AR_NBTE_acceptor: CCTE's 5alpha-reductase NanoBRET Target Engagement Assay - Autofluorescence Screen, Deisenroth Lab (AID 2284321).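 Further: compound fluorescence in the acceptor channel under 460 nm excitation flags autofluorescence artifacts.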 The conditions noted are these: actives raise or lower the signal. The method, boiled down: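 Chemicals diluted to a nominal 100 uM in DMSO were scanned at 460 nm excitation. Samples were read in three independent runs (n=3). Gain or loss of acceptor signal was fitted relative to DMSO.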

The next assay concerns SRD5A2 (gene 6716). The experiment in a line: CCTE_Deisenroth_5AR_NBTE_ratio: CCTE's 5alpha-reductase NanoBRET Target Engagement Assay - Ratio, Deisenroth Lab (AID 2284322). The following applies: actives raise or lower the signal. The method, boiled down:
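HEK293T cells transiently expressing an SRD5A2-NanoLuc fusion (20 h post-transfection) were exposed to test chemical (10 nM - 29.9 uM, 8 points) for 3 h, then testosterone tracer for a further 2 h. Acceptor/donor BRET ratio was fitted bidirectionally against DMSO baseline.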

The subject of another assay is SERPINA7 (gene 6906). The assay can be described thus: CCTE_GLTED_hTBG: CCTE's human Thyroxine-binding Globulin (TBG) Inhibition Assay, Great Lakes Toxicology and Ecology Division (GLTED) Lab (AID 2284343; active means hit-call score of the fitted dose curve at least 0.9, where 1 is the maximum;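 further: active chemicals lower fluorescence versus DMSO baseline by displacing probe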). The method, boiled down:
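Human thyroxine-binding globulin was exposed to each chemical for 2 hours, during which the ANSA probe could be displaced. Fluorescence was then measured at 380/475 nm, and loss of signal was analysed relative to DMSO.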

Read-out in a further assay: CD69, CD69 (gene 969)
The assay can be described thus: BSK_LPS_CD69: BioMAP Diversity Plus: LPS Assay for CD69 Biomarker Activity (AID 2284303). The conditions noted are these: primary human HUVEC with PBMC. The method, boiled down:
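CD69 surface levels were read by ELISA after 24 h chemical treatment of an LPS-stimulated HUVEC plus PBMC co-culture; positive-direction fit against DMSO vehicle.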

The next assay deals with IYD (gene 389434). The experiment in a line: CCTE_GLTED_hIYD: CCTE's human Iodotyrosine Deiodinase (xIYD) Inhibition Assay, Great Lakes Toxicology and Ecology Division (GLTED) Lab (AID 2284317; active means hit-call score of the fitted dose curve at least 0.9, where 1 is the maximum;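 further: cell-free human IYD enzyme made in baculovirus insect cells; iodide freed from monoiodotyrosine measured by cerium arsenite color change at 420 nm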). Summed up:
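Deiodination of MIT by insect-cell-produced human IYD is measured after a 3 h incubation with test chemical. Free iodide passes through a Dowex column and accelerates Sandell-Kolthoff Ce4+ reduction, read at 420 nm; run in triplicate.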

The nature of assay [3]: TAMU_PeakParms_SingleDonor1434_Asystole: Texas A&M University (TAMU) 1.5-hr Human Induced Pluripotent Stem Cell (iPSC)-derived Cardiomyocytes Calcium (Ca+2) Flux Assay for Cardiotoxicity: Asystole (quiescence of beating) (AID 2284328; active means hit-call score of the fitted dose curve at least 0.9, where 1 is the maximum). The method, boiled down:
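Average Ca2+-flux peak frequency (beats/s) was recorded in single-donor iPSC-derived cardiomyocytes after 90 min exposure (0.2–100 uM final, 0.5% DMSO). Asystole POD set as EC95 against DMSO, no preprocessing.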

Assay [4] can be described thus: IUF_NPC4_neurite_length_120hr: Leibniz Research Institute for Environmental Medicine (IUF) 120-hour Neuronal Morphology Assay for Neurite Length (NPC4) (AID 2284302). Summed up: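 Neurite length, the mean in um across TUBB3-stained neurons, is derived by skeletonization of high-content images after 120 h differentiation. Compound exposure, 7 concentrations plus solvent control, ran from plating of hNPC spheres on poly-D-lysine/laminin, with medium half-replaced on day 3.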

Assay [5] in a line: IUF_NPC5_oligodendrocyte_differentiation_120hr: Leibniz Research Institute for Environmental Medicine (IUF) 120-hour Oligodendrocyte Differentiation Assay (NPC5) (AID 2284304; active means hit-call score of the fitted dose curve at least 0.9, where 1 is the maximum;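 further: primary human fetal neural progenitor spheres plated to migrate and differentiate; share of O4-positive cells among Hoechst nuclei found by CNN image analysis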). Summed up: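 Human primary NPC neurospheres migrating and differentiating on laminin for 120 h under continuous compound exposure (serial dilution, solvent control). Endpoint: percent O4+ oligodendrocytes among Hoechst nuclei, detected by CNN image analysis, with DMSO as negative control.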

Assay [6] is described as follows: IUF_NPC2-5_cytotoxicity_72hr: Cytotoxicity Assessment at 72 hours in the Leibniz Research Institute for Environmental Medicine (IUF) Neural Progenitor Cell Migration and Differentiation Assay for Cytotoxicity (NPC2-5) (AID 2284306; active means hit-call score of the fitted dose curve at least 0.9, where 1 is the maximum;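 further: LDH release into supernatant measured by resorufin fluorescence marking membrane damage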). The method, boiled down:
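Membrane-integrity cytotoxicity at 72 h, read as LDH-driven resorufin fluorescence in supernatant. hNPC spheres from fetal cortex differentiate on coated plates in N2 medium, 37C, 5% CO2; seven serial compound concentrations plus solvent control (DMSO ≤0.1%).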

Assay [7] can be described thus: IUF_NPC2-5_cytotoxicity_120hr: Cytotoxicity Assessment at 120 hours in the Leibniz Research Institute for Environmental Medicine (IUF) Neural Progenitor Cell Migration and Differentiation Assay (NPC2-5) (AID 2284307; active means hit-call score of the fitted dose curve at least 0.9, where 1 is the maximum). Summed up:
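Fluorescence (RFU) from LDH-driven resazurin reduction in medium supernatants measured loss of membrane integrity after 120 h of compound exposure of differentiating primary human neural progenitor spheres on an extracellular matrix.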

Assay [8] can be described thus: IUF_NPC2-5_cell_number_120hr: Cell Number Assessment at 120 hours in the Leibniz Research Institute for Environmental Medicine (IUF) Neural Progenitor Cell Migration and Differentiation Assay (NPC2-5) (AID 2284308).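 Further: count of Hoechst-stained nuclei in migration zone around plated human neural progenitor spheres.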 The method, boiled down: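 Cell number is taken as all Hoechst-positive nuclei detected in the area into which cells migrate out of the sphere, scored at 120 h and referenced to DMSO solvent control, which was kept at no more than 0.1%.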

The nature of assay [9]: IUF_NPC2-5_viability_120hr: Viability Assessment at 120 hours in the Leibniz Research Institute for Environmental Medicine (IUF) Neural Progenitor Cell Migration and Differentiation Assay (NPC2-5) (AID 2284312). Summed up: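 Alamar blue resorufin fluorescence read after 5 days of differentiation, with compound present from day 0 and replenished at day 3. Primary hNPC spheres on laminin-coated plates, 37C; seven concentrations plus solvent control, fitted against DMSO.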

The nature of assay [10]: CCTE_Mundy_HCI_iCellGluta_NOG_NeuriteLength: CCTE's Neurite Outgrowth Assay in iCellGluta cells for Neurite Length, Mundy Lab (AID 2284318; active means hit-call score of the fitted dose curve at least 0.9, where 1 is the maximum). Summed up: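 Automated high-content imaging of betaIII-tubulin (Alexa Fluor-488) and Hoechst-stained cells gave neurite length, normalized to the DMSO baseline.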
A short description of assay [11]: IUF_NPC1_cytotoxicity_72hr: Cytotoxicity Assessment at 72 hours in the Leibniz Research Institute for Environmental Medicine (IUF) Neural Progenitor Cell Proliferation Assay (NPC1) (AID 2284332; active means hit-call score of the fitted dose curve at least 0.9, where 1 is the maximum;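 further: rising LDH signal means more cytotoxicity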). The method, boiled down:
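Membrane-integrity loss is scored from LDH released into the medium, detected as resorufin fluorescence, with activity fitted upward relative to baseline. Test material stays on human fetal-derived progenitor spheres for 72 h.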

Assay [12] can be described thus: CCTE_Mundy_HCI_iCellGluta_NOG_NeuriteCount: CCTE's Neurite Outgrowth Assay in iCellGluta cells for Neurite Count, Mundy Lab (AID 2284342; active means hit-call score of the fitted dose curve at least 0.9, where 1 is the maximum;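 further: chemical exposure about 48 hours starting 2 hours after plating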).

In the case of `C1CN(SSN2CCOCC2)CCO1`, the molecule was called inactive (in assay [1]; in [2]; in the assay with SRD5A2 (gene 6716)).

As to `CC(C)(C)c1ccc(OC(=O)c2ccccc2O)cc1`, the half-maximal activity concentration (AC50) in the assay on SERPINA7 (gene 6906) is 1.69 µM (active).

On to `O=c1cc(-c2ccccc2)oc2ccccc12`, for which the AC50 with SERPINA7 (gene 6906) was 18.5 µM (active).

For `O=C(c1ccc(O)cc1)c1ccc(O)cc1O`, the result with CD69, CD69 (gene 969) was inactive.

For the molecule `CCCCCCCC/C=C\CCCCCCCC(=O)OCCO`, the concentration at half-maximal activity (AC50) in the assay with IYD (gene 389434) is 128 µM (active).

Regarding `CCO[Si](C)(OCC)OCC`, in the assay with CD69, CD69 (gene 969), the result was inactive.

Take `Oc1ccc(Cl)cc1Cc1cc(Cl)ccc1O`: the concentration at half-maximal activity (AC50) is 100 µM (active) in the assay with IYD (gene 389434), 29 µM (active) in the assay on SRD5A2 (gene 6716) and 0.072 µM (active) in the assay with SERPINA7 (gene 6906). Besides, the outcome in assay [1] and in [2] was inactive.

Regarding `CCCc1ccc(OC)cc1`, the result (in assay [1]; in assay [2]; with SRD5A2 (gene 6716)) was inactive.

Regarding `O=C(O)CCCC[C@@H]1SC[C@@H]2NC(=O)N[C@@H]21`, in [3], the outcome was inactive.

As to `O=C(Nc1cccc(C(F)(F)F)c1)c1cc(Br)cc(Br)c1O`, the concentration at half-maximal activity (AC50) in the assay on IYD (gene 389434) is 100 µM (active).

In the case of `O=S(=O)(O)c1ccccc1C=Cc1ccc(-c2ccc(C=Cc3ccccc3S(=O)(=O)O)cc2)cc1`, the AC50 with IYD (gene 389434) was 100 µM (active).

In the case of `CC(C)(C)c1ccc(-c2ccc(C(C)(C)C)cc2)cc1`, the call with IYD (gene 389434) was inactive.

As to `CO[Si](OC)(OC)c1ccccc1`, the outcome with CD69, CD69 (gene 969) was inactive.

Turning to `CC1=NN(c2cc(S(=O)(=O)O)ccc2Cl)C(=O)C1N=Nc1ccccc1` (centres undefined), the result (in assay [1]; in assay [2]; in the assay on SERPINA7 (gene 6906)) was inactive. Besides, the half-maximal activity concentration (AC50) in the assay on SRD5A2 (gene 6716) was 10 µM (active).

Take `CCCCC/C=C\C/C=C\CCCCCCCC(=O)OC`: in the assay with IYD (gene 389434), the call was inactive.

Regarding `CCCCCCCC[N+](C)(CCCCCCCC)CCCCCCCC`, the half-maximal activity concentration (AC50) in the assay with IYD (gene 389434) is 27.2 µM (active); in assay [1] it was 11.4 µM (active); in assay [2], 8.7 µM (active); with SRD5A2 (gene 6716), 20.1 µM (active).

`CCCCC(CC)CCC(CC(C)C)OS(=O)(=O)O` (centres undefined): the half-maximal activity concentration (AC50) in the assay with SERPINA7 (gene 6906) is 11.1 µM (active).

Take `O=C(Nc1ccccc1)c1ccccc1O`: the molecule was called inactive in the assay on IYD (gene 389434).

For `CC1(C)S[C@@H]2[C@H](NC(=O)COc3ccccc3)C(=O)N2[C@H]1C(=O)O`, the result in [4], in [5], in [6], in assay [7], in assay [8] and in assay [9] was inactive. The molecule was called inactive in [10], in [11] and in [12].

Turning to `COC(=O)c1c(C)cc(O)c(C)c1O`, the molecule was called inactive (in [1]; in assay [2]; in the assay with SRD5A2 (gene 6716)).
